Measured values taken from article PMC7862700, “An all-to-all approach to the identification of sequence-specific readers for epigenetic DNA modifications on cytosine”.

Assays:
Assay in all cases: DAPPL (digital affinity profiling via proximity ligation, sequencing); 10 mM Tris-HCl pH 7.5, 50 mM NaCl, 1 mM DTT, 4% glycerol, room temperature, 30 min; GST-TFs on glutathione beads, 16-mer random dsDNA library, 0.1% formaldehyde crosslink after washing; high values mean tight binding
FLI1 = biological target: T1, FLI1 (Homo sapiens, UniProt Q01543 1-452); conditions: protein: recombinant; tags: N-terminal GST; dsDNA, one strand shown
T1 sequence: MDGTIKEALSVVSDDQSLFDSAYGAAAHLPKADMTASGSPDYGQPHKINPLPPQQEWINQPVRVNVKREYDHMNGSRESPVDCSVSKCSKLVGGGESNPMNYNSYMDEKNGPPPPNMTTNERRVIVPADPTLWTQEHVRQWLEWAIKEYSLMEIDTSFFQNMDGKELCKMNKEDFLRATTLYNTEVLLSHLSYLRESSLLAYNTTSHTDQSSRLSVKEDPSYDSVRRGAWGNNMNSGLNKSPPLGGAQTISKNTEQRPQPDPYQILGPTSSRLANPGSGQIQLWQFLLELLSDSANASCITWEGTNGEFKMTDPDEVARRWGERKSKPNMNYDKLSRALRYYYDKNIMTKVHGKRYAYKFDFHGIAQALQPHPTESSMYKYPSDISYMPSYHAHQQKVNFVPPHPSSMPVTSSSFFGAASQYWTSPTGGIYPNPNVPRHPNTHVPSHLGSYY
How it was run: (§1)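 GST fusions of human transcription factors were expressed in yeast and captured with glutathione beads. Once given DNA barcodes and pooled alongside a tag-only sample, they were incubated for 30 min at room temperature with 200 nmole of a random double-stranded 16-mer DNA library in Tris/NaCl/DTT/glycerol buffer, then washed, crosslinked (0.1% formaldehyde), proximity-ligated, PCR-amplified and sequenced on an Illumina NextSeq500. The binding signal of each hexamer is its read frequency for a factor divided by its frequency for the tag-only sample.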

ELK1 = biological target: T2, ELK1 (Homo sapiens, UniProt P19419 1-428); conditions: protein: recombinant; tags: N-terminal GST; dsDNA, one strand shown
T2 sequence: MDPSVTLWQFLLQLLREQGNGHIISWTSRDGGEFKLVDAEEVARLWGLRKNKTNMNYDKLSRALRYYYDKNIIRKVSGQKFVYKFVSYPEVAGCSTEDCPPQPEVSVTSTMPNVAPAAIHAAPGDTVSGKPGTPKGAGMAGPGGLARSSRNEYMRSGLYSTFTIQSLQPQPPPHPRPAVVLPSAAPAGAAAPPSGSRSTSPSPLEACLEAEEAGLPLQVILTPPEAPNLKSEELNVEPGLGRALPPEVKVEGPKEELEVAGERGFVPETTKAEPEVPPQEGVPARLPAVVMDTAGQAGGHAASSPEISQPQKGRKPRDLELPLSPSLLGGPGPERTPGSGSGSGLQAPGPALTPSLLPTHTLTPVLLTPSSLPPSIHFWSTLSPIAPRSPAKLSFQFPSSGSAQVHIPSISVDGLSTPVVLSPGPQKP
How it was run: as §1

GABPA = biological target: T3, GABPA (Homo sapiens, UniProt Q06546 1-454); conditions: protein: recombinant; tags: N-terminal GST; dsDNA, one strand shown
T3 sequence: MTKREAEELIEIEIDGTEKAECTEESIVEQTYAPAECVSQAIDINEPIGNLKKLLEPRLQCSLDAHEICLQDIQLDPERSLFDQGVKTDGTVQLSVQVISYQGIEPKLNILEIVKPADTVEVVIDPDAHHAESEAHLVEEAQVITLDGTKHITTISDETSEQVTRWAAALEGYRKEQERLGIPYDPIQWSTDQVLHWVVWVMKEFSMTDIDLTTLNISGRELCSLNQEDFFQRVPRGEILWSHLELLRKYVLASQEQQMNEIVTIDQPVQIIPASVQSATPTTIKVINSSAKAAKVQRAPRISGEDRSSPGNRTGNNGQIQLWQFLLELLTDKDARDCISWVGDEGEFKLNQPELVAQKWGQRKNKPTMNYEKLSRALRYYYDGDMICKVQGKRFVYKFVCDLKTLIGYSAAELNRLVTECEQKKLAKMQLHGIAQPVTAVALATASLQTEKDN
How it was run: as §1

ERG = biological target: T4, ERG (Homo sapiens, UniProt P11308 1-479); conditions: protein: recombinant; tags: N-terminal GST; dsDNA, one strand shown
T4 sequence: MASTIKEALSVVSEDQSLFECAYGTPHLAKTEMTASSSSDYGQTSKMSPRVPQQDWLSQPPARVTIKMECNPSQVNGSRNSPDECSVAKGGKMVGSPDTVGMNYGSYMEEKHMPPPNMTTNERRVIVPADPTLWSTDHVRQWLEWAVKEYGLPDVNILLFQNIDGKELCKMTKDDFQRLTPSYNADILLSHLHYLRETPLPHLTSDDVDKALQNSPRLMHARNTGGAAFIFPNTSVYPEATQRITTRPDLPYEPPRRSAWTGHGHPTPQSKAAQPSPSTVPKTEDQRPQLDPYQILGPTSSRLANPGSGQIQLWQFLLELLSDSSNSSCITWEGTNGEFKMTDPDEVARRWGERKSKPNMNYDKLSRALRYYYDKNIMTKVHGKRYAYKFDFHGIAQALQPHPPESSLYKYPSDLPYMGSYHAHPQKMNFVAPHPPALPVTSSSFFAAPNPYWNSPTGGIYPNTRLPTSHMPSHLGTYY
How it was run: as §1

ELF1 = ELF1 (Homo sapiens, UniProt P32519 1-619); conditions: protein: recombinant; tags: N-terminal GST; dsDNA, one strand shown
ELF1, sequence (P32519 whole entry): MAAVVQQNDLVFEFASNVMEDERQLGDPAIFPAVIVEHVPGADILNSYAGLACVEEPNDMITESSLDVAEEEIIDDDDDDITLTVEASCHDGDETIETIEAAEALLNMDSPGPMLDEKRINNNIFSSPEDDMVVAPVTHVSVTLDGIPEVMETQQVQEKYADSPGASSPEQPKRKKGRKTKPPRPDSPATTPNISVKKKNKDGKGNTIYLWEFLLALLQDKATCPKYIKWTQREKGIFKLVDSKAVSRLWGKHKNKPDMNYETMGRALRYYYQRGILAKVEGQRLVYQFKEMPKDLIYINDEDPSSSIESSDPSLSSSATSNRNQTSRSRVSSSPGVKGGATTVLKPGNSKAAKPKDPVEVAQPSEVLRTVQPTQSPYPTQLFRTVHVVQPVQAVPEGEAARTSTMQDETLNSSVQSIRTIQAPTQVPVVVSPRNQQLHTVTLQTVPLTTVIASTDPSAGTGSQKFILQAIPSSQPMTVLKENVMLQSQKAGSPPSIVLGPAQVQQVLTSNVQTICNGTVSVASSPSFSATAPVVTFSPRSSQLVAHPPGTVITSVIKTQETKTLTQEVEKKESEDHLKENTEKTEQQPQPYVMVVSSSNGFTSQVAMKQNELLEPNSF
How it was run: as §1

EHF = biological target: T5, EHF (Homo sapiens, UniProt Q9NZC4 1-300); conditions: protein: recombinant; tags: N-terminal GST; dsDNA, one strand shown
T5 sequence: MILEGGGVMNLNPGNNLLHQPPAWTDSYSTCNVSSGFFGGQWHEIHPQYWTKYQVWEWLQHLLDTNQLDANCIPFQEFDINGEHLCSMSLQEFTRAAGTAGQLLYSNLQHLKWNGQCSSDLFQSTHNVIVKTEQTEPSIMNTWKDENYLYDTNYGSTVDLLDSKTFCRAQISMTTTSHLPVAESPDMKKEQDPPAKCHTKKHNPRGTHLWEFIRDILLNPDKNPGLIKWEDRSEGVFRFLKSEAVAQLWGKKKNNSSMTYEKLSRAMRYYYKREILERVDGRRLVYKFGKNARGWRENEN
How it was run: as §1

SPI1 = SPI1 (Homo sapiens, UniProt P17947 1-270); conditions: protein: recombinant; tags: N-terminal GST; dsDNA, one strand shown
How it was run: as §1

SPIB = SPIB (Homo sapiens, UniProt Q01892 1-262); conditions: protein: recombinant; tags: N-terminal GST; dsDNA, one strand shown
SPIB, sequence (Q01892 whole entry): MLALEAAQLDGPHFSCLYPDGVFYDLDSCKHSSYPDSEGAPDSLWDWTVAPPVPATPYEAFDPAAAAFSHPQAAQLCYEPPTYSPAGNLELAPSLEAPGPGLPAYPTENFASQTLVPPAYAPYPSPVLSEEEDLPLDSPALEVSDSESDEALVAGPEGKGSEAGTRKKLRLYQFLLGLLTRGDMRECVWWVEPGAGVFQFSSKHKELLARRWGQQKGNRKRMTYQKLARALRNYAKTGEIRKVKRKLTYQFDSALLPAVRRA
How it was run: as §1

ELK3 = biological target: T6, ELK3 (Homo sapiens, UniProt P41970 1-407); conditions: protein: recombinant; tags: N-terminal GST; dsDNA, one strand shown
T6 sequence: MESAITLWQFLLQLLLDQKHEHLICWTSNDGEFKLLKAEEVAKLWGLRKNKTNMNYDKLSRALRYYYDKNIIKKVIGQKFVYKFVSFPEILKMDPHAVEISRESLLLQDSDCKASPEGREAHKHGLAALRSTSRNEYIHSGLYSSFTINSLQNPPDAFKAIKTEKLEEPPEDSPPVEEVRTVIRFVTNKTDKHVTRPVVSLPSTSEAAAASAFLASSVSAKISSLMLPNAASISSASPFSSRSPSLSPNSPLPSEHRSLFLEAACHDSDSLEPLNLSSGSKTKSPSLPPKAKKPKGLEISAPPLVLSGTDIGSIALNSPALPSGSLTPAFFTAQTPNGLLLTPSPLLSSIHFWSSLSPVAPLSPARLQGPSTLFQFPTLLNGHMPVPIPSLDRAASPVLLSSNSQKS
How it was run: as §1

FEV = biological target: T7, FEV (Homo sapiens, UniProt Q99581 1-238); conditions: protein: recombinant; tags: N-terminal GST; dsDNA, one strand shown
T7 sequence: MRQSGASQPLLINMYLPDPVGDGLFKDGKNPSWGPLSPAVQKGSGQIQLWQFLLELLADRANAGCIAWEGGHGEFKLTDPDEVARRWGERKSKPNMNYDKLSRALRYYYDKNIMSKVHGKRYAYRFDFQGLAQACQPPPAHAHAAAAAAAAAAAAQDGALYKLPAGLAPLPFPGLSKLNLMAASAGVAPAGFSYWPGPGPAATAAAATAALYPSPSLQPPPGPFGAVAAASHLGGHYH
How it was run: as §1

ETV5 = ETV5 (Homo sapiens, UniProt P41161 1-510); conditions: protein: recombinant; tags: N-terminal GST; dsDNA, one strand shown
ETV5, sequence (P41161 whole entry): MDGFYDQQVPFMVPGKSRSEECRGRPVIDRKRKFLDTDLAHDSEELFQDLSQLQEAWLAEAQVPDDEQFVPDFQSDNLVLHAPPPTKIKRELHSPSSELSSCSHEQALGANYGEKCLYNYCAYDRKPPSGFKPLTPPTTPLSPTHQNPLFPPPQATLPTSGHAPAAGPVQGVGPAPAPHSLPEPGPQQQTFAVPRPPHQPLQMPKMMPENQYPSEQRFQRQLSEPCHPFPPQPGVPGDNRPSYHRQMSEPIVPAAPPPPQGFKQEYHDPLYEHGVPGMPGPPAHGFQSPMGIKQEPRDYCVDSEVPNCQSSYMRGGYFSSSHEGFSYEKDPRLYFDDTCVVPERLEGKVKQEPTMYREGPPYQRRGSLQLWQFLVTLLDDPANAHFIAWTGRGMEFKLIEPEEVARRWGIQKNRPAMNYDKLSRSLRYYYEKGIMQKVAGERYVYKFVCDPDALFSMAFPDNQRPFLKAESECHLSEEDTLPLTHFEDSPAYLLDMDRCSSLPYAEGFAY
How it was run: as §1

HSF1 = HSF1 (Homo sapiens, UniProt Q00613 1-529); conditions: protein: recombinant; tags: N-terminal GST; chain copies: 3; dsDNA, one strand shown
HSF1, sequence (Q00613 whole entry): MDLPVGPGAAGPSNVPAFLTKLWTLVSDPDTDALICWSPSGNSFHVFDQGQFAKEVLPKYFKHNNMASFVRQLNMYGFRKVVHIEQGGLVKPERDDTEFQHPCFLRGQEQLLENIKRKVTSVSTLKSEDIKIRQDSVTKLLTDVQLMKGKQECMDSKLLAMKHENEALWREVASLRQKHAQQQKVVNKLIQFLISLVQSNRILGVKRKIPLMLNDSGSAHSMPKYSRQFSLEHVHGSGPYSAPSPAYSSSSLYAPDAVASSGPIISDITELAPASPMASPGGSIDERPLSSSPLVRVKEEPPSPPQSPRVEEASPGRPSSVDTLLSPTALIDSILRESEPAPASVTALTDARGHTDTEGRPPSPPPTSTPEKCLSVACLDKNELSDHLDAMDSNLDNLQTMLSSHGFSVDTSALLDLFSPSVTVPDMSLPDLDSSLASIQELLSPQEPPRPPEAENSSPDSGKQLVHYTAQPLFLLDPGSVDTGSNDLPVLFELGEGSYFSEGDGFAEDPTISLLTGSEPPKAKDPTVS
How it was run: as §1

SPIC = biological target: T8, SPIC (Homo sapiens, UniProt Q8N5J4 1-248); conditions: protein: recombinant; tags: N-terminal GST; dsDNA, one strand shown
T8 sequence: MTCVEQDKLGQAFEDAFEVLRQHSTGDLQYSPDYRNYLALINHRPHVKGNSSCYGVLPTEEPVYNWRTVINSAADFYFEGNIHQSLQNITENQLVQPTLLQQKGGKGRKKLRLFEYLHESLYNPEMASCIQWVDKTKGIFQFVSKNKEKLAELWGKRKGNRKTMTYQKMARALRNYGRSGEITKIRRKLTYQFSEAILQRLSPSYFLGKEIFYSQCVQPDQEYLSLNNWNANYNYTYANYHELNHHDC
How it was run: as §1

ELF4 = ELF4 (Homo sapiens, UniProt Q99607 1-663); conditions: protein: recombinant; tags: N-terminal GST; dsDNA, one strand shown
ELF4, sequence (Q99607 whole entry): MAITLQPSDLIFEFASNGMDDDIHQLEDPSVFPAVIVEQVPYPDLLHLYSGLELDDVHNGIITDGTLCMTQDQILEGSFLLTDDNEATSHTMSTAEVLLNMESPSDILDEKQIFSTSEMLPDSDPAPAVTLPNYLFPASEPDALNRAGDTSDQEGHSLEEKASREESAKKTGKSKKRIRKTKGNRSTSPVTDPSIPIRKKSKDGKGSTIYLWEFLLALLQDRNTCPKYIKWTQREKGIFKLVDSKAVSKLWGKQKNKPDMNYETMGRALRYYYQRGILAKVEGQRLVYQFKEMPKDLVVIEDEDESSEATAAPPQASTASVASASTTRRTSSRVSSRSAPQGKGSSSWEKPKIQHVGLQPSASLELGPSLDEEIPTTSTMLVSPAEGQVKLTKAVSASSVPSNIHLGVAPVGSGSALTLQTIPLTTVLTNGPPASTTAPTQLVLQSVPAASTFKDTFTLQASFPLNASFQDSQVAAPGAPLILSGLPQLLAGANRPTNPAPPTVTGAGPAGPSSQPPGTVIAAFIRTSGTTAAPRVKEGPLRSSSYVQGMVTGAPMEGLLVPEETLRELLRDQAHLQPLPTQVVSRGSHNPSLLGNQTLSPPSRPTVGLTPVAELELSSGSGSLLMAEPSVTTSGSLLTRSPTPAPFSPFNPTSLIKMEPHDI
How it was run: as §1

ELK4 = biological target: T9, ELK4 (Homo sapiens, UniProt P28324-2 1-405); conditions: protein: recombinant; tags: N-terminal GST; dsDNA, one strand shown
T9 sequence: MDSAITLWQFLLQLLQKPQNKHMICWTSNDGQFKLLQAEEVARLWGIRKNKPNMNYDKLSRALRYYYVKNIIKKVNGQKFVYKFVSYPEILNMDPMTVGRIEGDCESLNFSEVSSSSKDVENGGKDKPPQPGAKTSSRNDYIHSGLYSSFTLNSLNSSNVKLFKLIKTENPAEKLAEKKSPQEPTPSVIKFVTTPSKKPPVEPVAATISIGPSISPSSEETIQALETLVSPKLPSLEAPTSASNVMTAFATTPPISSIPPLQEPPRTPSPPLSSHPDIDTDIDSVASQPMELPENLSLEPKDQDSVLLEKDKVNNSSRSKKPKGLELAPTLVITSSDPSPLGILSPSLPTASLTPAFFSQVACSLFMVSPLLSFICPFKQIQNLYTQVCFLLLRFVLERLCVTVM
How it was run: as §1

ETV2 = biological target: T10, ETV2 (Homo sapiens, UniProt O00321 1-342); conditions: protein: recombinant; tags: N-terminal GST; dsDNA, one strand shown
T10 sequence: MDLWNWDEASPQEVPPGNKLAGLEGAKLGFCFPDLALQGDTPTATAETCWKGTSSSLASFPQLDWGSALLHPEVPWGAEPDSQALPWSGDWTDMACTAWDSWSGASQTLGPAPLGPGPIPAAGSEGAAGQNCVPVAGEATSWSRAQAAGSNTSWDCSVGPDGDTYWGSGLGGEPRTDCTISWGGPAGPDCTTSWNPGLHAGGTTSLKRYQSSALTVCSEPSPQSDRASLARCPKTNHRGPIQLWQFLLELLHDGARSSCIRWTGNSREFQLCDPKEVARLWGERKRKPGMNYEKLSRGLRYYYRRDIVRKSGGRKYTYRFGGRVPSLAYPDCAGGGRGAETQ
How it was run: as §1

ELF3 = biological target: T11, ELF3 (Homo sapiens, UniProt P78545 1-371); conditions: protein: recombinant; tags: N-terminal GST; dsDNA, one strand shown
T11 sequence: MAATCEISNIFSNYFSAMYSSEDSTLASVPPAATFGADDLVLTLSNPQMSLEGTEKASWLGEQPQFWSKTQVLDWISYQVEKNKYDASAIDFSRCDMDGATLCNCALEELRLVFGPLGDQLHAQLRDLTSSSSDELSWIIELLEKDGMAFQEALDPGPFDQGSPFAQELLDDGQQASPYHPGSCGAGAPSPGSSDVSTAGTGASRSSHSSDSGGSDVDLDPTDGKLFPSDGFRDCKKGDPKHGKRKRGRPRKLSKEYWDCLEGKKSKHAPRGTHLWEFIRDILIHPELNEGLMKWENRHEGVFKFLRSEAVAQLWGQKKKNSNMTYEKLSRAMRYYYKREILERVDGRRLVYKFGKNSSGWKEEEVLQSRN
How it was run: as §1

CRX = CRX (Homo sapiens, UniProt O43186 1-299); conditions: protein: recombinant; tags: N-terminal GST; dsDNA, one strand shown
CRX, sequence (O43186 whole entry): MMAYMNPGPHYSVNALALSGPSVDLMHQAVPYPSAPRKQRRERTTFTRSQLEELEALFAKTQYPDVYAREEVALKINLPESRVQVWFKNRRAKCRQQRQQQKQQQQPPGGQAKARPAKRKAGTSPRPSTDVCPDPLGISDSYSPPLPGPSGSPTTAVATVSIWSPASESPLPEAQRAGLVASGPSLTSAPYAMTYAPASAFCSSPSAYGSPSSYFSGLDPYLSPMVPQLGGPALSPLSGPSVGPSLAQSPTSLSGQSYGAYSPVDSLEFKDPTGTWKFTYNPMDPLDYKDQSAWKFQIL
How it was run: as §1

ETV1 = ETV1 (Homo sapiens, UniProt P50549 1-477); conditions: protein: recombinant; tags: N-terminal GST; dsDNA, one strand shown
ETV1, sequence (P50549 whole entry): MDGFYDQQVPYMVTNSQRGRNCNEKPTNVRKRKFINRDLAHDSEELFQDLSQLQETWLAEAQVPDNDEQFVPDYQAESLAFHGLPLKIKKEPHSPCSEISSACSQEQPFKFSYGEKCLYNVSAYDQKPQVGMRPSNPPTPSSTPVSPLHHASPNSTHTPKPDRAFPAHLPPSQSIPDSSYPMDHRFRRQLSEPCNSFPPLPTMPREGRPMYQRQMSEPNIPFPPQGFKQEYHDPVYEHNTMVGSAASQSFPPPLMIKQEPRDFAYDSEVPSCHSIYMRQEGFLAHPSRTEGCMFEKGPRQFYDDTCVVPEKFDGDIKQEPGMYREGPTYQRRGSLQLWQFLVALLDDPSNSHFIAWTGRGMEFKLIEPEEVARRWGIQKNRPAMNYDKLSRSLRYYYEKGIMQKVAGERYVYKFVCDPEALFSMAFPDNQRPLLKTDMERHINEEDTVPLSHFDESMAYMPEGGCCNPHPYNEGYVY
How it was run: as §1

Sequence: GCCCTA
- binding signal (FLI1): 1.29 fold enrichment (6-mer frequency, TF over GST control)
- binding signal (ELK1): 1.24 fold enrichment (6-mer frequency, TF over GST control)
- binding signal (GABPA): 1.21 fold enrichment (6-mer frequency, TF over GST control)
- binding signal (ERG): 1.15 fold enrichment (6-mer frequency, TF over GST control)
- binding signal (ELF1): 1.19 fold enrichment (6-mer frequency, TF over GST control)
- binding signal (EHF): 1.12 fold enrichment (6-mer frequency, TF over GST control)
- binding signal (SPI1): 1.19 fold enrichment (6-mer frequency, TF over GST control)
- binding signal (SPIB): 1.28 fold enrichment (6-mer frequency, TF over GST control)
- binding signal (ELK3): 1.19 fold enrichment (6-mer frequency, TF over GST control)
- binding signal (FEV): 1.28 fold enrichment (6-mer frequency, TF over GST control)
- binding signal (ETV5): 1.16 fold enrichment (6-mer frequency, TF over GST control)
- binding signal (HSF1): 1.13 fold enrichment (6-mer frequency, TF over GST control)
- binding signal (SPIC): 1.18 fold enrichment (6-mer frequency, TF over GST control)
- binding signal (ELF4): 1.24 fold enrichment (6-mer frequency, TF over GST control)
- binding signal (ELK4): 1.24 fold enrichment (6-mer frequency, TF over GST control)
- binding signal (ETV2): 1.06 fold enrichment (6-mer frequency, TF over GST control)
- binding signal (ELF3): 1.19 fold enrichment (6-mer frequency, TF over GST control)
- binding signal (CRX): 1.27 fold enrichment (6-mer frequency, TF over GST control)
- binding signal (ETV1): 1.06 fold enrichment (6-mer frequency, TF over GST control)
